# From the supplement of paper PMC6555819
# Assays:
# Assay in all cases: PBM binding z-score (relative to random genomic background probes); higher = stronger binding; sequences stand for … in GC…GCGATTGACAGCGTAGAATGAAGG
# [1] = tested on: PPARg:RXRa DBDmut IVT, anti-RXR (DBD mutation: RXRa K156A/R161A, NR concentration 270 nM, RXRa partner concentration 90 nM)
# In short: (§1)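 Custom Agilent 4×180K protein-binding microarrays carried double-stranded probes. Their 34-nt variable regions held direct-repeat seeds, single-nucleotide variants, half-site ablations and random human genomic background sequences. Arrays were incubated 1 h with ligand-free nuclear receptor dimers in PBS pH 7.4, 2% milk, 0.02% Triton X-100, 1 mM DTT, 0.2 mg/mL BSA and 0.4 mg/ml salmon testes DNA. Antibodies against each partner (one per run) detected binding, and scanned fluorescence was regression-normalized. Binding z-scores use random background probes as reference.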
# [2] = tested on: PPARg:RXRa IVT, anti-PPARg (NR concentration 270 nM, RXRa partner concentration 90 nM)
# In short: as §1
# [3] = tested on: PPARg DBDmut:RXRa IVT, anti-PPARg (DBD mutation: PPARg1 K132A/R137A, NR concentration 270 nM, RXRa partner concentration 90 nM)
# In short: as §1
# [4] = tested on: PPARg DBDmut IVT, anti-PPARg (DBD mutation: PPARg1 K132A/R137A, NR concentration 270 nM)
# In short: as §1
# [5] = tested on: PPARg homodimer (NR concentration 180 nM)
# In short: as §1
# [6] = tested on: PXR:RXRa (NR concentration 270 nM, RXRa partner concentration 90 nM)
# In short: as §1
# [7] = tested on: PXR homodimer (NR concentration 270 nM)
# In short: as §1
# [8] = tested on: RARa:RXR (NR concentration 270 nM, RXRa partner concentration 90 nM)
# In short: as §1
# [9] = tested on: RARa homodimer (NR concentration 270 nM)
# In short: as §1
# [10] = tested on: RARb:RXRa (NR concentration 270 nM, RXRa partner concentration 90 nM)
# In short: as §1
sequence,measurement,setting,value
ATATGTAGGTTATCGGATCATTCAGTTTGCGCAT,PBM binding z-score,[1],7.18
same,PBM binding z-score,[2],6.73
same,PBM binding z-score,[3],2.24
same,PBM binding z-score,[4],2.07
same,PBM binding z-score,[5],1.46
same,PBM binding z-score,[6],0.908
same,PBM binding z-score,[7],0.884
same,PBM binding z-score,[8],1.05
same,PBM binding z-score,[9],1.48
same,PBM binding z-score,[10],0.993
CAAACTAGGTCACCGGAAGGTCAGAGTCCGCATG,PBM binding z-score,[1],8.5
same,PBM binding z-score,[2],8.94
same,PBM binding z-score,[3],4.78
same,PBM binding z-score,[4],2.92
same,PBM binding z-score,[5],4.96
same,PBM binding z-score,[6],4.71
same,PBM binding z-score,[7],0.703
same,PBM binding z-score,[8],6.14
same,PBM binding z-score,[9],2.03
same,PBM binding z-score,[10],5.31
ACTAGCAGGCCAAGTTTGGGTCACTAAAACAAAG,PBM binding z-score,[1],0.86
same,PBM binding z-score,[2],1.41
same,PBM binding z-score,[3],-0.183
same,PBM binding z-score,[4],-0.616
same,PBM binding z-score,[5],0.00653
same,PBM binding z-score,[6],0.707
same,PBM binding z-score,[7],-0.272
same,PBM binding z-score,[8],1.49
same,PBM binding z-score,[9],-0.238
same,PBM binding z-score,[10],1.79
CCGAGTAGGTAATGGGGCATTCAGGCAACGGTGA,PBM binding z-score,[1],3.06
same,PBM binding z-score,[2],3.08
same,PBM binding z-score,[3],-0.988
same,PBM binding z-score,[4],-0.54
same,PBM binding z-score,[5],0.397
same,PBM binding z-score,[6],-0.417
same,PBM binding z-score,[7],-0.151
same,PBM binding z-score,[8],-0.249
same,PBM binding z-score,[9],-0.452
same,PBM binding z-score,[10],0.118
TGAGACAGGTGAAGGTAACTCAGGTACGCAGTCG,PBM binding z-score,[1],-0.0775
same,PBM binding z-score,[2],0.991
same,PBM binding z-score,[3],0.178
same,PBM binding z-score,[4],-0.801
same,PBM binding z-score,[5],0.0963
same,PBM binding z-score,[6],-0.189
same,PBM binding z-score,[7],-0.538
same,PBM binding z-score,[8],0.124
same,PBM binding z-score,[9],-0.0291
same,PBM binding z-score,[10],0.697
ACTATTAGTTGACTTAGAGCAACCGATACGACGC,PBM binding z-score,[1],-0.101
same,PBM binding z-score,[2],0.383
same,PBM binding z-score,[3],1.2
same,PBM binding z-score,[4],1.1
same,PBM binding z-score,[5],0.577
same,PBM binding z-score,[6],-0.152
same,PBM binding z-score,[7],0.119
same,PBM binding z-score,[8],-0.00338
same,PBM binding z-score,[9],1.16
same,PBM binding z-score,[10],0.073
CCTACTGGACCATCAGGTCATTGATATCAACGTT,PBM binding z-score,[1],2.13
same,PBM binding z-score,[2],2.58
same,PBM binding z-score,[3],0.468
same,PBM binding z-score,[4],0.568
same,PBM binding z-score,[5],2.23
same,PBM binding z-score,[6],2.09
same,PBM binding z-score,[7],1.45
same,PBM binding z-score,[8],2.25
same,PBM binding z-score,[9],1.47
same,PBM binding z-score,[10],1.97
ATCTCTAGGTAACCAAGTTCTGTGAATGCCGAAC,PBM binding z-score,[1],3.07
same,PBM binding z-score,[2],2.82
same,PBM binding z-score,[3],0.454
same,PBM binding z-score,[4],0.664
same,PBM binding z-score,[5],0.688
same,PBM binding z-score,[6],0.262
same,PBM binding z-score,[7],0.109
same,PBM binding z-score,[8],0.329
same,PBM binding z-score,[9],0.574
same,PBM binding z-score,[10],0.423
CAGCCTAGGTCAGGGCTAGTATAGGAGGAACGTT,PBM binding z-score,[1],1.32
same,PBM binding z-score,[2],1.55
same,PBM binding z-score,[3],-1.23
same,PBM binding z-score,[4],-0.952
same,PBM binding z-score,[5],0.47
same,PBM binding z-score,[6],0.176
same,PBM binding z-score,[7],-0.363
same,PBM binding z-score,[8],1.08
same,PBM binding z-score,[9],-0.159
same,PBM binding z-score,[10],3.41
AGATGTAGGTTAGCTGGGGTCATTCAGACTAGGC,PBM binding z-score,[1],5.87
same,PBM binding z-score,[2],5.76
same,PBM binding z-score,[3],1.86
same,PBM binding z-score,[4],0.481
same,PBM binding z-score,[5],2.31
same,PBM binding z-score,[6],6.19
same,PBM binding z-score,[7],3.97
same,PBM binding z-score,[8],5.41
same,PBM binding z-score,[9],0.958
same,PBM binding z-score,[10],3
TAGCCTAGGTCATTCAGGGGCCAGTGTAGAAAGC,PBM binding z-score,[1],1.87
same,PBM binding z-score,[2],2.74
same,PBM binding z-score,[3],0.0729
same,PBM binding z-score,[4],-0.141
same,PBM binding z-score,[5],1.39
same,PBM binding z-score,[6],2.27
same,PBM binding z-score,[7],-0.259
same,PBM binding z-score,[8],3.32
same,PBM binding z-score,[9],-0.591
same,PBM binding z-score,[10],3.96
CAAACTAGGTCACCGGAAGCTCAAAGTCCGCATG,PBM binding z-score,[1],8.73
same,PBM binding z-score,[2],9.13
same,PBM binding z-score,[3],6.78
same,PBM binding z-score,[4],2.89
same,PBM binding z-score,[5],2.58
same,PBM binding z-score,[6],1.9
same,PBM binding z-score,[7],0.365
same,PBM binding z-score,[8],3.19
same,PBM binding z-score,[9],1.19
same,PBM binding z-score,[10],4.38
CTCGAACGGTCGTGCTCAGGTGAGTATACCAAAC,PBM binding z-score,[1],0.143
same,PBM binding z-score,[2],-0.0947
same,PBM binding z-score,[3],-0.8
same,PBM binding z-score,[4],-0.726
same,PBM binding z-score,[5],0.0744
same,PBM binding z-score,[6],-0.455
same,PBM binding z-score,[7],-0.32
same,PBM binding z-score,[8],-0.252
same,PBM binding z-score,[9],-0.56
same,PBM binding z-score,[10],0.781
ATCTCTAGGGAAAGTTCAGTGAAAGATCGATAGA,PBM binding z-score,[1],0.291
same,PBM binding z-score,[2],0.739
same,PBM binding z-score,[3],0.561
same,PBM binding z-score,[4],0.968
same,PBM binding z-score,[5],1.06
same,PBM binding z-score,[6],1.52
same,PBM binding z-score,[7],1.46
same,PBM binding z-score,[8],1.38
same,PBM binding z-score,[9],1.07
same,PBM binding z-score,[10],2.61
ATCGAAAGGTCGACGGTGAGTATACCCACCCGAA,PBM binding z-score,[1],-0.188
same,PBM binding z-score,[2],1.6
same,PBM binding z-score,[3],0.9
same,PBM binding z-score,[4],0.777
same,PBM binding z-score,[5],1.58
same,PBM binding z-score,[6],2.43
same,PBM binding z-score,[7],-0.256
same,PBM binding z-score,[8],3.22
same,PBM binding z-score,[9],0.352
same,PBM binding z-score,[10],3.8
GCGACTGGGGCACAGCAGGTTACCATAAGGTTGG,PBM binding z-score,[1],5.07
same,PBM binding z-score,[2],4.28
same,PBM binding z-score,[3],-0.331
same,PBM binding z-score,[4],-0.666
same,PBM binding z-score,[5],0.354
same,PBM binding z-score,[6],0.113
same,PBM binding z-score,[7],-0.29
same,PBM binding z-score,[8],0.435
same,PBM binding z-score,[9],-0.475
same,PBM binding z-score,[10],0.997
CCTGATAGGTCATGGTCAGCTAATCTACAGTATG,PBM binding z-score,[1],3.61
same,PBM binding z-score,[2],2.99
same,PBM binding z-score,[3],1.15
same,PBM binding z-score,[4],0.715
same,PBM binding z-score,[5],2.24
same,PBM binding z-score,[6],2.79
same,PBM binding z-score,[7],0.473
same,PBM binding z-score,[8],4.02
same,PBM binding z-score,[9],1.43
same,PBM binding z-score,[10],4.18
CGAACGAGGGCATGAGTTTATAGCAAATGCCGAT,PBM binding z-score,[1],3.26
same,PBM binding z-score,[2],2.5
same,PBM binding z-score,[3],0.366
same,PBM binding z-score,[4],-0.357
same,PBM binding z-score,[5],0.413
same,PBM binding z-score,[6],1.65
same,PBM binding z-score,[7],1.18
same,PBM binding z-score,[8],0.678
same,PBM binding z-score,[9],-0.149
same,PBM binding z-score,[10],2.11
TATATTAGTTGATTAGGGCAACCGAAACAGCGGA,PBM binding z-score,[1],0.409
same,PBM binding z-score,[2],2.01
same,PBM binding z-score,[3],2.25
same,PBM binding z-score,[4],1.83
same,PBM binding z-score,[5],1.16
same,PBM binding z-score,[6],0.636
same,PBM binding z-score,[7],0.89
same,PBM binding z-score,[8],0.181
same,PBM binding z-score,[9],2.13
same,PBM binding z-score,[10],1.16
CAGCCTCGGTCAGGGCCAGTATAGGAGGAACGTT,PBM binding z-score,[1],-0.887
same,PBM binding z-score,[2],-0.552
same,PBM binding z-score,[3],-1.14
same,PBM binding z-score,[4],-2.31
same,PBM binding z-score,[5],-0.745
same,PBM binding z-score,[6],-0.881
same,PBM binding z-score,[7],-0.661
same,PBM binding z-score,[8],-0.746
same,PBM binding z-score,[9],-0.656
same,PBM binding z-score,[10],2.01
GCTGCTAGGTCGGGTTGGTCAGCTAACGGGTACG,PBM binding z-score,[1],0.38
same,PBM binding z-score,[2],0.339
same,PBM binding z-score,[3],-1.51
same,PBM binding z-score,[4],-0.0499
same,PBM binding z-score,[5],-0.349
same,PBM binding z-score,[6],-0.0179
same,PBM binding z-score,[7],-0.16
same,PBM binding z-score,[8],-0.157
same,PBM binding z-score,[9],-1.16
same,PBM binding z-score,[10],1.16
CCTAGCTGGTCAAGGTCACACACGCTATAGGTAC,PBM binding z-score,[1],1.88
same,PBM binding z-score,[2],2.8
same,PBM binding z-score,[3],0.834
same,PBM binding z-score,[4],0.076
same,PBM binding z-score,[5],3.15
same,PBM binding z-score,[6],4.03
same,PBM binding z-score,[7],1.43
same,PBM binding z-score,[8],4.64
same,PBM binding z-score,[9],2.61
same,PBM binding z-score,[10],3.99
CGTCAAAGTTCAACTAAGGGAACGTAAAGCACGC,PBM binding z-score,[1],0.0961
same,PBM binding z-score,[2],1.71
same,PBM binding z-score,[3],0.646
same,PBM binding z-score,[4],0.162
same,PBM binding z-score,[5],2.6
same,PBM binding z-score,[6],4.91
same,PBM binding z-score,[7],3.23
same,PBM binding z-score,[8],3.84
same,PBM binding z-score,[9],1.55
same,PBM binding z-score,[10],5.25
CCTCAAAGTTCAACTAAGGTAACGTAAAGCACGC,PBM binding z-score,[1],0.946
same,PBM binding z-score,[2],0.996
same,PBM binding z-score,[3],1.12
same,PBM binding z-score,[4],0.201
same,PBM binding z-score,[5],4.29
same,PBM binding z-score,[6],5.71
same,PBM binding z-score,[7],4.04
same,PBM binding z-score,[8],4.47
same,PBM binding z-score,[9],3.41
same,PBM binding z-score,[10],5.33
